# Compound activity (PubChem BioAssay)
# D1 PAM – enhances dopamine response at the human D1 receptor; P21728; HEK293 TREx D1 cells, calcium flux, dopamine EC20 potentiation; potentiation, % at 10 µM; hit rate 0.036% among 360,000; AID 504651; in the data active = potentiation above about 30%; also: 0% is about no effect
# Target sequence (P21728 whole entry, looked up): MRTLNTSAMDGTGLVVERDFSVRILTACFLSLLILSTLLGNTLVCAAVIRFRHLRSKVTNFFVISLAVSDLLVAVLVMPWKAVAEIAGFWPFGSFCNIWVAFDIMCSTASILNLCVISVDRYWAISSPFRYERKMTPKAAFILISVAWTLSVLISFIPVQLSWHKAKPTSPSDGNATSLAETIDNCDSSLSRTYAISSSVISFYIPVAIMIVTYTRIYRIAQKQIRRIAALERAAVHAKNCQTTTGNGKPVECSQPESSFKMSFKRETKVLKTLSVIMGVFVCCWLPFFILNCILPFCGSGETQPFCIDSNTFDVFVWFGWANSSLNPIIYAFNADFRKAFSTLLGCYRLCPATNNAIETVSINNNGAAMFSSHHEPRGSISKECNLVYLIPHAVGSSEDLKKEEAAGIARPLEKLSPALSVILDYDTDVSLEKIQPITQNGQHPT
# TRHR ag – activates the human TRH receptor; P34981; TRHR cells, calcium flux fluo-8, FDSS agonist mode; activation, % at 2 µM; hit rate 0.18% among 360,000; AID 493084; also: 0% is about no effect
#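 Agonist-mode FDSS calcium read (Ex 480/Em 530, 1 s cycles) in 1536-well TRHR cells with fluo-8 dye, after 10-cycle baseline and 23 nL compound addition; TRH at EC20 (10 nM final) added afterwards for the enhancer phase.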
# D1 ag – agonists of human D1 dopamine receptor | activation, % at 2 µM | hit rate 1% among 360,000 | P21728 | AID 504660 | HEK293 T-REx D1 cells, calcium flux, agonist mode; also: 0% is about no effect
#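 Inducible HEK293 T-REx D1 cells, force-coupled to calcium signalling, were plated at 4000 cells/well with tetracycline and held overnight at 30 C. After no-wash calcium dye loading, compound-evoked calcium rise over 180 s flagged agonists.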
# TRHR enhancer – allosterically enhances the human TRH receptor | P34981 | TRHR cells, fluo-8 calcium fluorescence, EC20 TRH enhancement | enhancement, % at 2 µM | hit rate 0.66% among 360,000 | AID 493056; in the data active = enhancement above about 30%; also: 0% is about no effect
#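 Enhancer read-out: after compound pinning and an initial kinetic agonist-mode read, an EC20 of TRH (10 nM final) was injected and fluo-8 calcium signal (Ex 480/Em 530) followed at 1 s/cycle for 100 cycles in TRHR-expressing cells.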
# D1 antagonist – human D1 dopamine receptor antagonism; P21728; HEK293 TREx D1 cells, calcium flux, dopamine EC80; hits give low values; activity change, negative = inhibition, % at 10 µM; hit rate 3.2% among 360,000; in the data active = activity change below about -30%; also: % is scaled to controls: 0 for no effect and ±100 for the full control effect
#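 Kinetic fluorescence of a calcium dye serves as the read-out. D1-expressing Hek293 Trex cells, induced overnight at 30 C, are exposed to compound for 180 s before an EC80 dopamine addition, then read 180 s further.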
# The depositor's hits bear a star; nt = not tested or not shown. A selection: hits, their analogues and other compounds. The true share with any hit is near 4.6%. Rule as the data show it, unless noted: active = activation above about 30%; inactive = the rest.
SMILES,D1 PAM,TRHR ag,D1 ag,TRHR enhancer,D1 antagonist
CCc1ccccc1N(c1nc(-c2ccc(OC)c(OC)c2)no1)c1nc(-c2ccc(OC)c(OC)c2)no1,-2,1,3,-5,1
Cn1nnnc1SCC(=O)c1cccs1,2,0,3,-2,-12
Cc1ccc(C)c(NC(=O)Cn2c(=O)nc(-c3ccccc3)c3ccccc32)c1,1,0,-2,-6,-10
O=C(c1ccco1)N(Cc1ccc([N+](=O)[O-])cc1)c1ccc(Br)cc1,-2,0,-1,1,0
COc1cc(SC)ccc1C(=O)Nc1cccc(S(=O)(=O)NC2=NCCCCC2)c1,-6,0,11,-13,-38*
Cc1ccc(C(c2sc3nc(-c4ccco4)nn3c2O)N2CCC3(CC2)OCCO3)cc1 (stereo not given),-1,0,-5,-3,nt
CCc1nnc(NC(=O)C2Cc3ccccc3CN2S(=O)(=O)c2ccc(C)cc2)s1 (stereo not given),-7,-1,2,5,8
CC(C)(C)n1cnnc1Sc1ncccc1[N+](=O)[O-],11,1,3,3,-32*
Cc1ccc(CSCc2ccc(C(=O)NCCc3ccc(Cl)cc3)o2)cc1,-3,3,25,2,-41*
COc1cc(/C=C2\SC(=S)N(NS(=O)(=O)c3ccc(C)cc3)C2=O)cc(OC)c1OC,0,0,-2,-2,2
COc1ccc(C(=O)OC(C(=O)c2ccccc2)c2ccccc2)cc1 (stereo not given),-8,1,13,4,-30*
COc1ccc(C2NCCc3c2[nH]c2ccccc32)cc1CN1CCc2cc(OC)c(OC)cc2C1C (stereo not given),-5,5,36*,3,-54*
COc1ccc(NC(=O)CSc2nc(-c3ccc(F)cc3)[nH]c2-c2ccc(C)cc2)cc1OC,-1,1,3,-5,-18
CCc1ccc(-c2nc(CN3CCCC(C(=O)N4CCN(c5cc(Cl)ccc5C)CC4)C3)c(C)o2)cc1 (stereo not given),-2,0,3,13,-8
N/C(Cc1nc2ccccc2s1)=N\O,-3,2,4,-1,10
C=CCc1ccccc1OCCSc1nc2ccc([N+](=O)[O-])cc2s1,1,1,18,-2,-13
O=C(CNc1cc(S(=O)(=O)N2CCCC2)ccc1OCC(F)(F)F)Nc1ccc(SC(F)F)cc1,-8,1,11,-8,-51*
Cc1ccc2nc(/C(C#N)=C\c3cc(O)ccc3[N+](=O)[O-])[nH]c2c1,-6,0,0,-3,2
O=C(NNC(=S)NC(=O)c1cccnc1)c1ccc(Cl)cc1,1,-1,0,0,8
O=C(NNc1ccnc2cc(Cl)ccc12)C1CCCCC1,-4,0,14,2,-32*
COc1ccc(C2/C(=C(/O)c3ccc4c(c3)CC(C)O4)C(=O)C(=O)N2Cc2cccnc2)cc1 (stereo not given),2,0,0,14,-42*
CCCNC(=O)c1nc(C)n(-c2cc(Cl)cc(Cl)c2)n1,5,-1,1,0,7
O=C(CN1CCOCC1)c1c[nH]c2ccccc12,2,1,5,-2,-1
CCOC(=O)c1sc2nc(C)nc(Nc3ccc(OC)cc3)c2c1C,-1,-1,2,-1,-30*
CN(C)CCCN(C(=O)c1ccc2ccccc2c1)c1nc2cc3c(cc2s1)OCO3,-4,1,36*,6,6
SMILES,D1 PAM,TRHR ag,D1 ag,TRHR enhancer,D1 antagonist
CC1=NN(C(=O)c2ccc(Br)cc2)C(O)(C(F)(F)OC(F)(F)F)C1 (stereo not given),1,0,5,-3,-14
COc1ccc(/C=N/NC(=O)CNC(=O)/C=C/c2ccco2)cc1OC,-3,-1,1,7,15
COc1ccc(S(=O)(=O)N2CCC(N3CCN(Cc4ccc(F)cc4)C(=O)C3=O)CC2)cc1,1,-1,2,3,-36*
CCOc1ccc(Nc2cc(C(=O)NCc3ccccc3Cl)c3ccccc3n2)cc1,2,0,-1,-3,-10
COc1cc(Cl)c(C)cc1NC(=O)CC1Oc2ccccc2NC1=O (stereo not given),-3,0,-1,4,1
COc1ccc(S(=O)(=O)NCCc2sc3nc(-c4ccc(C)cc4)nn3c2C)cc1C,0,0,2,-4,nt
c1ccc2c(c1)OC(CCCN1CCCCC1)c1ccccc1S2 (stereo not given),-7,2,14,8,-85*
O=C(NCc1ccccc1F)C1CCCN(c2cnccn2)C1 (stereo not given),0,-1,2,2,-35*
Cc1nc(CC(=O)Nc2cc(Cl)ccc2C)cs1,5,0,-1,1,3
Cc1cccc(C(=O)Oc2c(Sc3ccccc3)c(C)nn2C(C)(C)C)c1,3,0,2,-3,13
Cc1ccc(Cn2c(=O)n(CCc3ccccc3)c(=O)c3sc4ccccc4c32)cc1,-2,2,2,-7,-5
COc1ccc(CNC(=S)Nc2ccc(Br)cc2)cc1,-7,2,37*,-2,-5
COc1cc(NC(=O)C2CCN(S(=O)(=O)c3ccc4c(c3)CCCC(=O)N4)CC2)cc(OC)c1,0,1,0,-5,-12
Cc1nn(CCC(=O)N2CCN(c3ccccc3)CC2)c(C)c1S(=O)(=O)N1CCCC1,0,-1,-1,2,-1
O=S(=O)(Nc1cc(S(=O)(=O)N2CCCC2)ccc1O)c1ccc(Cl)s1,2,0,2,2,11
Cc1ccc(S(=O)(=O)n2nc(C)c(S(=O)(=O)N3CCC(C)CC3)c2C)cc1,-3,0,-1,2,-4
Cc1ccc2nc(Cc3ccc(N)cc3)oc2c1,-12,0,1,2,-31*
O=C(Nc1ccc(F)cc1)C(Sc1nc2ccccc2[nH]1)c1ccccc1 (stereo not given),-4,0,11,-3,-42*
CCc1ccc(CN(C(=O)Nc2cccc(Cl)c2)c2ccccn2)cc1,0,-2,31*,2,-19
O=C1c2ccccc2C(=O)N1CCCCON1C(=O)c2ccccc2C1=O,-4,0,5,-1,-36*
CCN(CCO)C(=O)C(c1ccccc1)c1ccccc1,-4,-2,2,9,-59*
O=S(=O)(c1ccc(F)cc1)N1CCN(c2nc(-c3cccc(Br)c3)nc3ccccc23)CC1,14,-1,2,-3,-22
COC(=O)c1c(NC(=O)CN2C(=O)C(=O)N(C(C)C)C2=O)sc(C)c1C,-3,0,0,-2,-37*
CCOc1cc(CNCCc2ccccc2)ccc1OCC(=O)NC(C)(C)C,-3,-1,122*,-3,-4
CN(CC(=O)NCc1ccccc1)Cc1ccc(Cl)cc1,-1,-1,0,33*,3
COc1cccc(CNC(=O)c2ccc(-c3nc(CS(=O)(=O)c4ccccc4)c(C)o3)cc2)c1,-1,2,5,7,-8
CCOC(=O)Cc1ccc(NC(=O)N2CCOc3ccc(C)cc32)cc1,-2,0,1,1,-28
COC(=O)CNC(=O)CSc1nc2c(sc(=S)n2-c2ccccc2)c(=O)[nH]1,-6,0,1,-27,-37*
